HT1080 IDH1KD tx: toxicity to HT-1080 IDH1 knockdown cells (counter line); actives 2% (n = 360,000); Potency, µM (top dose mostly 46.1 µM), for the others: at the highest dose activity, negative = toxicity, usual class: cytotoxic; HT-1080 IDH1 knockdown viability, ATP luminescence, 48 h;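 note: potency is the fitted concentration of half-maximal effect; 0% = DMSO wells and -100% = cell-free medium wells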
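Viability of IDH1-knockdown HT-1080 fibrosarcoma cells was assessed by CellTiter-Glo after 48 h at 37 °C with titrated compound; concentration-effect curves were classified by fit quality and response size.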
ALOX12 inh: ALOX12 (human) lipoxygenase inhibition. P18054. purified 12hLO, xylenol orange hydroperoxide absorbance. Potency, µM (highest dose often 108 µM), for the others: top-dose activity change, negative = inhibition, most hits filed as inhibitors. actives 1.1% (n = 580,000); note: potency is the fitted concentration of half-maximal effect
Target sequence (P18054 whole entry, looked up): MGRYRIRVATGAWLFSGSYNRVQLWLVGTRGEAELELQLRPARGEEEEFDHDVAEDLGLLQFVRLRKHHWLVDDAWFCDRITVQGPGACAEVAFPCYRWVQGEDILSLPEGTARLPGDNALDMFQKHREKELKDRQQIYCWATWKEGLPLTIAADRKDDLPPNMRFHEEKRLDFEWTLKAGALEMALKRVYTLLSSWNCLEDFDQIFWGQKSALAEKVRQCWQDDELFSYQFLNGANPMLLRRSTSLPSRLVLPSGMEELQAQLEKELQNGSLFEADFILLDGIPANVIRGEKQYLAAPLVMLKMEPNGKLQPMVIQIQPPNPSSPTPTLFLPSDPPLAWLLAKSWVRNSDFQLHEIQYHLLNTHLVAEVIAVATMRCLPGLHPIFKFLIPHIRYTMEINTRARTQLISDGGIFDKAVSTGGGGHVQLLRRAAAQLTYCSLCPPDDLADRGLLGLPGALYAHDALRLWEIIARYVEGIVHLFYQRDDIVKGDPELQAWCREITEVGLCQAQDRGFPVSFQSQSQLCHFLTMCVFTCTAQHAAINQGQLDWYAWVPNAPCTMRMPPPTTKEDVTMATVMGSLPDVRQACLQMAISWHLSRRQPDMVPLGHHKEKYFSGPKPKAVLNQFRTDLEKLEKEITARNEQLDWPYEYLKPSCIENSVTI
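Purified human 12hLO (150 nM final) in 25 mM Hepes, 0.01% Triton X-100, pH 7.0 was preincubated 15 min at room temperature with compound. Then 40 uM arachidonic acid was added, 30 min. Hydroperoxide was read by Fe-XO absorbance ratio 573/405 nm.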
HT1080-NT tox: kills 2HG-producing HT-1080-NT fibrosarcoma cells; actives 1.6% (n = 360,000); HT-1080-NT fibrosarcoma viability, CellTiter-Glo ATP luminescence, 48 h; Potency, µM (titrated, usually from 46.1 µM), inactives show at the highest dose activity, negative = less viability, hits mostly cytotoxic; AID 686970;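 note: NT is the 2HG producing partner of a matched IDH1 knockdown line; potency is the fitted concentration of half-maximal effect; 0% = DMSO-treated cells and -100% = media-only wells without cells; nearly all actives have a fitted effect of over 55% in size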
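HT-1080-NT fibrosarcoma cells (2HG-overproducing), 750 cells/well in RPMI with 5% FBS, dosed after 2 h and incubated 48 h at 37C. CellTiter-Glo luminescence normalized to DMSO and no-cell wells; concentration-response curves fitted and classed.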
TDP1 cell CPT: DT40-hTDP1 cell growth loss with CPT | AID 686979 | actives 12% (n = 420,000) | Potency, µM (titrated, usually from 46.2 µM), without a hit: at the highest dose activity change, negative = growth inhibition, most hits filed as inhibitors | chicken DT40 Tdp1-/-;hTDP1 cells + 20 nM CPT, ATP luminescence, 48 h; note: potency is the fitted concentration of half-maximal effect; nearly all actives have a fitted effect of over 55% in size
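Chicken DT40 Tdp1-/- cells complemented with human TDP1, 400 cells/well, exposed to compounds plus 20 nM camptothecin for at least 48 h at 37 C; viability read as ATP content by CellTiter-Glo luminescence.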
DT40 TDP1 no CPT: qHTS for Inhibitors of human tyrosyl-DNA phosphodiesterase 1 (TDP1): qHTS in cells in absence of CPT; actives 15% (n = 420,000); DT40 Tdp1-/- hTDP1 cells, no CPT, ATP luminescence, 48 h; Potency, µM (top dose mostly 46.2 µM), inactives show top-dose activity change, negative = growth inhibition, usual class: inhibitors; AID 686978, 2013; note: potency is the fitted concentration of half-maximal effect; nearly all actives have a fitted effect of over 55% in size
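Readout: luminescence from CellTiter-Glo after 30 min in the dark at RT. Cells: DT40 Tdp1-/- with stable hTDP1, 400/well. Exposure: compounds alone, ≥48 hr, 37 °C.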
IL-1B inflam inh: blocks inflammasome-driven IL-1 beta release. THP-1 LPS/ATP IL-1B secretion, AlphaLISA, 16 h; active compounds read low. activity change, % at 57.5 µM. actives 4.7% (n = 360,000); in the data active = activity change below about -50%; inconclusive = mostly about -30% to -49%
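THP-1 cells pretreated 1 hr with compounds (up to 57.5 uM final), then stimulated with LPS (250 ng/mL final) plus ATP (1.25 mM final); secreted IL-1B measured by AlphaLISA after 16 hr, decreased signal indicating inhibition.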
Active calls of the source: *; i = inactive; ? = inconclusive; nt = no result given; [ ] = remark or other dose. This is one part of a sample in which hits are shown more often than they occur. Unless noted, calls come from the whole dose curve; as a rule, active = well fitted curve in the direction sought with a large enough effect; inconclusive = small, poorly fitted or top-dose-only effect, or another doubt; inactive = no such curve, though single readings can be large; an effect the other way counts as inactive or inconclusive. Unless noted, % is set by controls: 0 for no effect and ±100 for the full control effect.

SMILES	HT1080 IDH1KD tx	ALOX12 inh	HT1080-NT tox	TDP1 cell CPT	DT40 TDP1 no CPT	IL-1B inflam inh
CC(C)[C@@H]1C(=O)N(S(C)(=O)=O)[C@H]2CCN(C(=O)/C=C\CN3CCCCC3)[C@@H]12	nt	0%	nt	33µM*	?	nt
O=C1CC(C(=O)NCc2cc3n(n2)CCN(C2CCCCC2)C3)C2(CCCC2)O1 (stereo unspecified)	nt	58%	nt	nt	nt	nt
NC(N)=NN=Cc1ccnc2ccccc12	-14%	?	-8%	15µM*	?	-104*
NC(N)=N/N=C(\N=Nc1ccccc1)c1cccc2cccnc12	?	-2%	0%	23µM*	21µM*	-13
Cn1c(CC(=O)Nc2ccccc2Cl)nnc1SCc1nc2ccccc2c(=O)[nH]1	nt	-23%	nt	nt	nt	nt
N#Cc1c(N2CCCC(O)C2)nc(N)c2c(N)nc3c(c12)CC(=O)N3C12CC3CC(CC(C3)C1)C2 (stereo unspecified)	-14%	-6%	-16%	16µM*	18µM*	9
O=C(Cc1ccccc1F)N1CCC2(CC1)CN(C1CCC1)CC2CO (stereo unspecified)	nt	82%	nt	nt	nt	nt
COc1cccc(C(=O)Oc2ccc(/C=N/Nc3ccc(C(=O)O)cc3)cc2OC)c1	-11%	6%	-28%	?	29µM*	-1
Cc1c(Br)c([N+](=O)[O-])nn1CCCC(=O)Nc1sc2c(c1C#N)CCC2	-7%	?	-15%	15µM*	16µM*	-11
CC(C)(C)c1cc(OC(=O)c2ccccc2F)ccc1O	21µM*	-19%	33µM*	?	?	-69*
Cc1cc(C(=O)O)cc(Br)c1N	12%	3%	3%	15%	5%	13
Cc1cccc(NC(=O)CCCCC(=O)Nc2cccc(C)c2)c1	0%	0%	3%	17%	-13%	9
CC[C@H]1CN(C(=O)c2ccnc(Cl)c2)CC[C@H]1CC(=O)N(C)CC#N	nt	12%[176 µM]	nt	nt	nt	nt
COc1ccc(N2CCN(C(=O)Cc3ccc(OC)c(OC)c3)CC2)cc1	-16%	-23%	-14%	8.2µM*	16µM*	-2
CC1CCN(C(=O)c2cc3ccc(C(C)C)cc3[nH]2)CC1	nt	1%	nt	nt	nt	nt
O=C(Nc1ccc(N2CCCC2)cc1)c1cc([N+](=O)[O-])ccc1N1CCOCC1	?	0%	-28%	?	23µM*	-13
N=C(N)c1ccc(OCCCOc2ccc(C(=N)N)cc2Br)c(Br)c1	nt	nt	nt	4.7µM*	3.8µM*	nt
CCOC(=O)c1ccc(NC(=O)CNNC(=O)COc2ccccc2C)cc1	3%	193%	-3%	-27%	?	-22
c1ccc(CNc2nc(-c3ccccn3)nc3ccccc23)cc1	?	0%	?	3.7µM*	3.7µM*	-71*
Cc1cc(C(=O)Nc2ccccc2N2CCOCC2)no1	1%	16%	3%[9.24 µM]	-4%	4%	-1
COc1ccc(C(=O)NC(C)CCc2ccccc2)c(O)c1 (stereo unspecified)	-16%	-2%	0%	?	?	-55*
Cc1ccc2[nH]c(C(=O)NCCc3ccccc3)cc2c1	nt	-4%	nt	nt	nt	nt
COc1ccccc1CNC[C@H]1Cn2cc(-c3ccccc3OC)nc2CO1	nt	44%[176 µM]	nt	nt	nt	nt
O=C(CNc1cccc2ccccc12)N/N=C/c1ccc(C(=O)O)cc1	-8%	3%	-1%	-5%	-2%	0
Cc1cccc2cc(CN(Cc3cccs3)C(=S)NCC3CCCO3)c(=O)[nH]c12 (stereo unspecified)	-17%	-12%	-1%	?	?	-12
